Screening data (PubChem)
Sampled rows, rich in hits. Any-hit rate of the full collection: about 19%.
ELG1 repair inh: ELG1-dependent DNA repair inhibition; HEK293T ELG1-luciferase reporter, luminescence, 16 h; DNA damage induced by 5-fluorouridine; 2.3% of 330,000 active; Potency, µM (titrated, usually from 46.1 µM), without a hit: at the highest dose activity change, negative = inhibition, most hits filed as inhibitors; AID 504467; further: potency means the concentration at half of the fitted maximal effect; nearly all actives have a fitted effect of over 55% in size
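Luminescence from the luciferase reporter, measured 30 min after ONE-Glo reagent at room temperature, was the read-out. Beforehand, 2,000 cells per well were exposed for 16 hr at 37 °C to 5-fluorouridine together with compound or vehicle.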
IL1B secr inh: blocks inflammasome-driven IL-1 beta release; THP-1 LPS/ATP IL-1B secretion, AlphaLISA, 16 h; hits give low values; activity change, % at 57.5 µM; 4.7% of 360,000 active; AID 743279; in the data active means activity change below about -50%; inconclusive means mostly about -30% to -49%
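Secreted IL-1B measured by AlphaLISA bead assay after 16 h compound exposure of THP-1 cells; compounds (final up to 57.5 uM) added 1 h before LPS (250 ng/mL) and ATP (1.25 mM) stimulation; lower signal means less secretion.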
TDP1 cell noCPT: qHTS for Inhibitors of human tyrosyl-DNA phosphodiesterase 1 (TDP1): qHTS in cells in absence of CPT. DT40 Tdp1-/- hTDP1 cells, no CPT, ATP luminescence, 48 h. Potency, µM (top dose mostly 46.2 µM), without a hit: top-dose activity change, negative = growth inhibition, actives largely listed as inhibitors. 15% of 420,000 active; further: potency means the concentration at half of the fitted maximal effect; nearly all actives have a fitted effect of over 55% in size
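Seeded 400 DT40-hTDP1 cells/well (vehicle DMSO, no 20 nM CPT); pinned compounds; ≥48 hr at 37 °C; CellTiter-Glo luminescence as viability measure.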
DT40 TDP1 CPT: DT40-hTDP1 cell growth loss with CPT | chicken DT40 Tdp1-/-;hTDP1 cells + 20 nM CPT, ATP luminescence, 48 h | Potency, µM (titrated, usually from 46.2 µM), for inactives: top-dose activity change, negative = growth inhibition, actives largely listed as inhibitors | 12% of 420,000 active | AID 686979; further: potency means the concentration at half of the fitted maximal effect; nearly all actives have a fitted effect of over 55% in size
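Chicken DT40 Tdp1-/- cells stably complemented with human TDP1 were seeded at 400 cells/well in medium containing 20 nM camptothecin, exposed to pin-transferred compounds, and grown at 37 °C for at least 48 hr. Viability was read as ATP luminescence.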
HT1080-NT tox: kills 2HG-producing HT-1080-NT fibrosarcoma cells; HT-1080-NT fibrosarcoma viability, CellTiter-Glo ATP luminescence, 48 h; Potency, µM (highest dose often 46.1 µM), for inactives: top-dose activity, negative = less viability, most hits filed as cytotoxic; 1.6% of 360,000 active;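 further: NT is the 2HG producing partner of a matched IDH1 knockdown line; potency means the concentration at half of the fitted maximal effect; 0% = DMSO-treated cells and -100% = media-only wells without cells; nearly all actives have a fitted effect of over 55% in size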
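Viability of the 2HG-overproducing fibrosarcoma line after 48 hours of compound exposure at 37 degrees C was determined by luminescence with CellTiter-Glo, and concentration-effect curves were then fitted and categorized.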
HT1080 IDH1KD tx: kills HT-1080 cells with IDH1 knockdown; HT-1080 IDH1 knockdown viability, ATP luminescence, 48 h; Potency, µM (series often up to 46.1 µM), for the others: at the top dose activity, negative = toxicity, usual class: cytotoxic; 2% of 360,000 active; AID 686971;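 further: potency means the concentration at half of the fitted maximal effect; 0% = DMSO wells and -100% = cell-free medium wells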
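IDH1KD HT-1080 cells, 750/well, RPMI + 5% FBS; compound pinned after 2 h settling; 48 h, 37 °C; CellTiter-Glo luminescence; % activity normalised to DMSO and no-cell wells; curves fitted, classed by r2 and efficacy.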
An asterisk follows results filed as active; ? = inconclusive; . = not tested or not shown; [ ] = dose if it differs, or a comment. Unless noted, the call rests on the fitted dose curve; in most records, active means well fitted curve in the direction sought with a large enough effect; inconclusive means small, poorly fitted or top-dose-only effect, or another doubt; inactive means no such curve, though single readings can be large; an effect the other way counts as inactive or inconclusive. Unless noted, on the % scale 0 is the no-effect control and ±100 the full control effect.

SMILES	ELG1 repair inh	IL1B secr inh	TDP1 cell noCPT	DT40 TDP1 CPT	HT1080-NT tox	HT1080 IDH1KD tx
CC(=O)c1ccc(Nc2nc(C(N)C(C)C)cs2)cc1 (centres undefined)	.	?	?	?	0.6%	0.0%
CN1CCN(c2ccc(CNS(=O)(=O)c3ccc(F)cc3Cl)cc2)CC1	-5.0%	-2.2	?	18.4µM*	0.8%	-2.8%
CCOC(=O)c1cc(-c2ccc(F)cc2)n(CCC(=O)Nc2ccccc2OC)c1C	.	.	20.6µM*	?	.	.
CC[C@]1(O)C[C@@H]2CN(CCc3c([nH]c4ccccc34)[C@](C(=O)OC)(c3cc4c(cc3OC)N(C=O)[C@H]3[C@@](O)(C(=O)OC)[C@H](C(=O)OC)[C@@]5(CC)C=CCN6CC[C@]43[C@H]65)C2)C1	.	.	0.0188µM*	0.0266µM*	.	.
Cc1nc(SC2CC(=O)N(c3cc(Cl)cc(Cl)c3)C2=O)nc2c1CCCC2 (centres undefined)	10.1%	24.8	?	20.6µM*	-18.8%	-22.9%
CCOC(=O)c1[nH]c(C)c(C(=O)Nc2ccc(C)c(Cl)c2)c1C	0.5%	0.0	?	16.4µM*	0.2%[9.24 µM]	12.6µM*
CCOC(=O)Cc1csc(SCn2nnc3ccccc3c2=O)n1	9.3%	27.2	?	-22.0%	5.0%	9.6%
CC1CCCCN1Cc1nc2c(c(=O)n(C)c(=O)n2C)n1Cc1c(F)cccc1Cl (centres undefined)	13.2%	-3.1	10.3µM*	7.31µM*	19.1%	13.1%
COc1ccc(S(=O)(=O)Nc2ccc3c(c2)C(=O)N([C@H](C)CO)C[C@H](C)[C@@H](CN(C)C(=O)Nc2ccc(C(F)(F)F)cc2)OCCCC[C@H](C)O3)cc1	.	?	23.1µM*	?	-21.7%	-11.6%
CCOc1ccc(NC(=O)Cn2c(=O)n(Cc3ccc(C(=O)NCc4ccc(C)cc4)cc3)c(=O)c3ccccc32)cc1	.	.	14.6µM*	16.4µM*	.	.
Cc1cc(-c2ccc(C)c(S(=O)(=O)Nc3cccc(CN4CCCC4)c3)c2)on1	23.4%	9.9	-12.9%	-13.8%	-13.3%	-2.0%
CSc1ccccc1C(=O)NC1CCSc2ccccc21 (centres undefined)	0.1%	4.6	?	?	3.9%	-6.5%
Cc1c(Br)c(C(=O)NNC(=O)c2ccc(C(C)(C)C)cc2)nn1C	?	-13.3	?	?	5.3%	-0.4%
O=C(C[n+]1c(Cl)cc(Cl)c2ccccc21)c1ccccc1	.	.	6.31µM*	4.47µM*	.	.
COc1ccc(S(=O)(=O)N2CCCCCC2)cc1C(=O)N(C)CC(=O)Nc1ccccc1Cl	-19.3%	-12.1	20.6µM*	?	-2.0%	2.9%
COc1ccc(C(=O)COC(=O)c2cccc(-n3cnnn3)c2)c(OC)c1	?	-14.3	-22.3%	-6.0%	-1.6%	-1.4%
CC1(C)CCC[C@]2(C)C3CC(=O)O[C@@]3(C)CC[C@H]12 (some centres undefined)	.	.	?	-0.4%	.	.
Cc1ccc(C)c(N2CCN(C(=O)C3CCN(S(=O)(=O)c4cccc5nsnc45)CC3)CC2)c1	?	?	18.4µM*	18.4µM*	-14.7%	-23.3%
Cc1cccc(C(=O)OCC(=O)NC(=O)Cc2ccccc2)c1O	-1.4%	-10.3	2.8%	-24.0%	16.0%	3.1%
NC(Cc1cc(I)c(Oc2cc(I)c(O)c(I)c2)c(I)c1)C(=O)O (centres undefined)	.	.	-13.7%	6.9%	.	.
Cc1ccc2[nH]c3c(N4CCN(Cc5ccccc5)CC4)ncnc3c2c1	?	?	9.2µM*	13µM*	?	20.6µM*
CCC(C)c1ccccc1OCC(=O)Nc1ccc(S(=O)(=O)Nc2cc(C)on2)cc1 (centres undefined)	.	.	-21.6%	-14.5%	.	.
CCCCCCC[C@@H](C/C=C/CCC(=O)O)OC	5.5%	45.3	-13.3%	-13.4%	0.6%	-2.5%
COc1ccc(NC(=O)c2cc(S(=O)(=O)NCCC3=CCCCC3)ccc2F)cc1	.	.	23.1µM*	25.9µM*	.	.
